Most compounds without a hit are left out; they make up all but 1.3% or so of the library.
SARS 3CLpro inh: SARS-CoV 3CLpro protease inhibition; recombinant SARS-CoV 3CLpro, quenched FRET peptide cleavage; AID 1706; inhibition, % at 6 µM; actives 0.14% (n = 290,000); P0C6X7; in the data active = inhibition above about 12%
PrPC surface inh: reduces human prion protein on the cell surface | P04156 | cell surface PrPC, TR-FRET read-out | inhibition, % at 13.8 µM | actives 0.43% (n = 370,000) | AID 720596; in the data active = inhibition above about 24%; note: 0% = median of the test wells and 100% = reference compound wells
CCHF vOTU inh: CCHFV vOTU protease inhibition. Pep-AMC fluorescence. inhibition, % at 11.5 µM. actives 0.55% (n = 370,000); in the data active = inhibition above about 30%; note: 0% = vehicle wells with enzyme and 100% = no enzyme wells
PrP UTR inh: inhibition of PrP 5' UTR reporter expression; cell-based PrP 5' UTR mRNA reporter, plate reader; inhibition, % (test concentration not listed); actives 0.35% (n = 340,000); AID 488862; in the data active = inhibition above about 52%; note: 0 = median of the neutral control wells
The depositor's hits bear a star; . = no result given.

SMILES | SARS 3CLpro inh | PrPC surface inh | CCHF vOTU inh | PrP UTR inh
Cc1ccc(CNc2ccc3c(c2)OCO3)cc1 | -8 | . | . | -57
O=[N+]([O-])c1ccc(N2CCOCC2)cc1NCc1ccccc1 | -2 | -5 | 12 | -18
CC(=O)OCC[N+](C)(C)C | -4 | 1 | 1 | -2
O=C(c1ccco1)N1CCN(C(=O)c2ccc(CS(=O)c3ccc(F)cc3)o2)CC1 (stereo unspecified) | 10 | -12 | 25 | -14
CC(=O)Nc1ccc(NC(=O)c2nc(S(=O)(=O)Cc3cccc(C)c3)ncc2Cl)cc1 | -3 | 71* | 9 | 8
CCCCn1c(=O)[nH]c2nc3cc(N)ccc3nc2c1=O | -11 | -27 | 50* | -43
O=C1c2ccccc2CN1CCNC(=S)NC1CCCCC1 | 1 | 5 | -12 | 68*
CCOC(=O)/C(=N/Nc1ccc(Br)cc1)N1CC(C)OC(C)C1 (stereo unspecified) | . | 32* | -4 | -16
COc1ccccc1N1C(=O)Cc2ccccc2C1=O | 1 | -4 | 30* | -16
Cc1cccc2nc(-c3ccco3)c(Nc3ccccc3)n12 | 0 | 1 | -106 | -29
N#CC(C#N)=C1C(=O)N(CCN2CCCCC2)c2ccccc21 | -3 | -6 | 8 | 4
N#Cc1c(N2CCCC2)nc(N)c2c(N)nc(N3CCCC3)cc12 | -5 | -13 | 72* | -57
Cc1ccc(C(=O)Cn2nnc3ccccc32)cc1 | 6 | -3 | 5 | -95
c1ccc2c(c1)[IH]c1ccccc1-2 | . | 35* | -5 | -11
O=C(CN1C(=O)c2cccc3cccc1c23)NC1CCCCC1 | -4 | -1 | 2 | -21
COc1cc(NC2c3ccccc3C(=O)N2c2ccc(C)cn2)cc(OC)c1OC (stereo unspecified) | 1 | 3 | -4 | -21
Nc1ncn([C@@H]2O[C@H](CO)[C@@H](O)[C@H]2O)c(=O)n1 | . | 42* | 1 | 15
CCN(CC)S(=O)(=O)c1ccc(N=Nc2c(C)[nH]n(C(N)=S)c2=O)cc1 | 3 | -19 | 31* | -47
COc1ccc(/C(O)=C2/C(=O)C(=O)N(Cc3cccnc3)C2c2ccccn2)cc1 (stereo unspecified) | -5 | -7 | 3 | 0
CC1CCN(S(=O)(=O)c2ccc(NC(=O)c3ccncc3)cc2)CC1 | 2 | 2 | -1 | -20
CN(C)S(=O)(=O)c1ccc(C(=O)OCc2ccc([N+](=O)[O-])cc2)cc1 | 4 | 1 | -2 | -14
Cc1ccc(S(=O)(=O)Nc2cccc(N(C)S(C)(=O)=O)c2)cc1[N+](=O)[O-] | 0 | 0 | -3 | -31
COc1cc(CNc2ccc(O)cc2)cc(Br)c1OCc1ccccc1 | 4 | -16 | 94* | 0
CCOc1cc(CNc2ccc3cn[nH]c3c2)ccc1OC | -2 | -16 | 59* | -29
COC(=O)c1ccc(-c2noc(CN3CCCC(CNC(C)=O)C3)n2)cc1 (stereo unspecified) | 4 | 3 | 6 | 58*
SMILES | SARS 3CLpro inh | PrPC surface inh | CCHF vOTU inh | PrP UTR inh
N#C/C(=C(/O)CCl)c1nc2ccccc2[nH]1 | 5 | 27* | -19 | -16
CCN(CC)CCNC(=O)c1ccc2c(c1NCCO)C(=O)c1ccccc1C2=O | 0 | 8 | 59* | .
CCCC(=O)N1CCN(c2ccc(NC(=O)c3ccc([N+](=O)[O-])o3)cc2Cl)CC1 | 5 | 40* | 26 | -61
COCCCNC(=O)C[C@@H]1C[C@@]2(C(=O)OC)CCCCC=C2N(CCC2=CCCCC2)C1=O | . | 4 | 2 | .
CC1(c2ccccc2)CC(C)(C)N(C(=O)C2CCCO2)c2ccccc21 (stereo unspecified) | 1 | 7 | 35* | 5
CCCCCCCCCCn1c2c(c(=N)c3c1CCC3)CCC2 | 0 | 48* | 14 | 5
Nc1cc(Cl)c2nonc2c1[N+](=O)[O-] | 0 | 56* | 28 | -22
COc1ccc(NC(=O)Cc2ccsc2)c(OC)c1 | 0 | -1 | 3 | -21
CCN(CC)C(=O)CSc1nc(O)c(Cc2ccccc2)c(=O)n1-c1ccc(C)cc1 | 2 | 2 | 4 | -12
N#C/C(=C\c1ccco1)C(=O)NCC1CCCO1 (stereo unspecified) | 6 | 6 | 36* | -12
C=CS(=O)(=O)c1ccc(Oc2ccc(S(=O)(=O)C=C)cc2)cc1 | -5 | 64* | -12 | 2
O=C(CNC(=O)c1ccco1)Nc1ccc(N2CCCCCC2)cc1 | . | -4 | 14 | -50
Cc1ccc(S(=O)(=O)c2c(N)n(CCCO)c3nc4ccccc4nc23)cc1 | 5 | -9 | -145 | -11

High-throughput results from PubChem BioAssay.
